# From the supplement of paper PMC12494721
# Where a name gives a salt, the structure may show the parent alone.
# Assays:
# Conditions in all cases: incubation time: 27 h, anaerobic, 37 °C;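 for the amine columns active = adjusted P below 0.05 in both replicates with a change the same way and a mean fold change under 0.8 or over 1.25; inactive = the rest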
# [1] = system: Clostridium sporogenes DSM 1664; assay: growth (OD595) fold change vs plate DMSO controls (fold change (ratio)); higher = more growth
# Summary of the method: (§1)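 After 27 h at 37 °C under anaerobic conditions, 96-well cultures in mGAM were shaken and read at 595 nm. The readings were blank-subtracted, corrected for compound background using 20 µM compound solutions in water, and converted to OD with a calibration factor of 5. Growth is defined as the fold change over the median of DMSO controls on each plate. Fold changes above 1.5 were set to NA, and each value is the mean of 2 biological replicates.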
# Escherichia coli IAI1 [2] = assay: as above
# Summary of the method: as §1
# [3] = system: Klebsiella aerogenes DSM 30053; assay: as above
# Summary of the method: as §1
# [4] = system: Ruminococcus gnavus DSM 108212; assay: as above
# Summary of the method: as §1
# [5] = system: Klebsiella aerogenes DSM 30053; assay: fold change of Histamine concentration vs plate DMSO controls (fold change (ratio)); higher = more amine produced, active = hit call of the paper (significant change in both replicates, either direction)
# Summary of the method: (§2)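 Each value is the fold change relative to DMSO-only wells on the same plate. Four gut bacterial strains were grown anaerobically in mGAM at 37 °C for 27 h in 80 µL wells, starting at OD 0.1 before a 1:1 dilution, with compounds at 20 µM final (sweeteners 50 µM). Whole cultures were extracted with cold acetonitrile/methanol containing 0.1% formic acid, centrifuged, and amines were quantified by LC–triple-quadrupole MS (dynamic MRM) against external calibration curves with within-batch drift correction. Values are means of 2 biological replicates.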
# [6] = system: Clostridium sporogenes DSM 1664; assay: fold change of Tryptamine concentration vs plate DMSO controls (fold change (ratio)); higher = more amine produced, active = hit call of the paper (significant change in both replicates, either direction)
# Summary of the method: as §2
# [7] = system: Ruminococcus gnavus DSM 108212; assay: as above
# Summary of the method: as §2
# Escherichia coli IAI1 [8] = assay: fold change of Putrescine concentration vs plate DMSO controls (fold change (ratio)); higher = more amine produced, active = hit call of the paper (significant change in both replicates, either direction)
# Summary of the method: as §2
# [9] = system: Klebsiella aerogenes DSM 30053; assay: as above
# Summary of the method: as §2
# Escherichia coli IAI1 [10] = assay: fold change of Cadaverine concentration vs plate DMSO controls (fold change (ratio)); higher = more amine produced, active = hit call of the paper (significant change in both replicates, either direction)
# Summary of the method: as §2
# [11] = system: Klebsiella aerogenes DSM 30053; assay: as above
# Summary of the method: as §2
# [12] = system: Ruminococcus gnavus DSM 108212; assay: fold change of 2-Phenylethylamine concentration vs plate DMSO controls (fold change (ratio)); higher = more amine produced, active = hit call of the paper (significant change in both replicates, either direction)
# Summary of the method: as §2
compound,measurement,setting,value
Cc1c(N)c(=O)n(-c2ccccc2)n1C [Ampyrone] (20 µM),growth,[1],1.01
same,growth,Escherichia coli IAI1 [2],0.995
same,growth,[3],0.983
same,growth,[4],0.854
same,fold change of Histamine concentration,[5],0.947 (inactive)
same,fold change of Tryptamine concentration,[6],1.07 (inactive)
same,fold change of Tryptamine concentration,[7],0.901 (inactive)
same,fold change of Putrescine concentration,Escherichia coli IAI1 [8],0.975 (inactive)
same,fold change of Putrescine concentration,[9],0.992 (inactive)
same,fold change of Cadaverine concentration,Escherichia coli IAI1 [10],1.03 (inactive)
same,fold change of Cadaverine concentration,[11],1.01 (inactive)
same,fold change of 2-Phenylethylamine concentration,[12],0.926 (inactive)
C[C@H]1COc2c(N3CCN(C)CC3)c(F)cc3c(=O)c(C(=O)O)cn1c23 [Levofloxacin] (20 µM),growth,[1],0.012
same,growth,Escherichia coli IAI1 [2],0.012
same,growth,[3],0.11
same,fold change of Histamine concentration,[5],0.107 (active)
same,fold change of Tryptamine concentration,[6],0.0435 (active)
same,fold change of Tryptamine concentration,[7],0.755 (active)
same,fold change of Putrescine concentration,Escherichia coli IAI1 [8],0.521 (active)
same,fold change of Putrescine concentration,[9],0.657 (active)
same,fold change of Cadaverine concentration,Escherichia coli IAI1 [10],0.226 (active)
same,fold change of Cadaverine concentration,[11],0.953 (inactive)
same,fold change of 2-Phenylethylamine concentration,[12],0.823 (inactive)
NC[C@H]1CC[C@H](C(=O)O)CC1 [Tranexamic acid] (20 µM),growth,[1],1.06
same,growth,Escherichia coli IAI1 [2],1.02
same,growth,[3],1
same,growth,[4],1.14
same,fold change of Histamine concentration,[5],0.965 (inactive)
same,fold change of Tryptamine concentration,[6],1.03 (inactive)
same,fold change of Tryptamine concentration,[7],0.85 (inactive)
same,fold change of Putrescine concentration,Escherichia coli IAI1 [8],0.977 (inactive)
same,fold change of Putrescine concentration,[9],1.01 (inactive)
same,fold change of Cadaverine concentration,Escherichia coli IAI1 [10],1.01 (inactive)
same,fold change of Cadaverine concentration,[11],1.01 (inactive)
same,fold change of 2-Phenylethylamine concentration,[12],0.849 (inactive)
CN1CCN(CC(=O)N2c3ccccc3C(=O)Nc3cccnc32)CC1 [Pirenzepine dihydrochloride] (20 µM),growth,[1],1.06
same,growth,Escherichia coli IAI1 [2],1.02
same,growth,[3],0.992
same,growth,[4],1.03
same,fold change of Histamine concentration,[5],1.1 (inactive)
same,fold change of Tryptamine concentration,[6],1.02 (inactive)
same,fold change of Tryptamine concentration,[7],0.993 (inactive)
same,fold change of Putrescine concentration,Escherichia coli IAI1 [8],1.01 (inactive)
same,fold change of Putrescine concentration,[9],1.08 (inactive)
same,fold change of Cadaverine concentration,Escherichia coli IAI1 [10],0.99 (inactive)
same,fold change of Cadaverine concentration,[11],1.04 (inactive)
same,fold change of 2-Phenylethylamine concentration,[12],0.916 (inactive)
CC/C(=C(\c1ccccc1)c1ccc(OCCN(C)C)cc1)c1ccccc1 [Tamoxifen citrate] (20 µM),growth,[1],1.11
same,growth,Escherichia coli IAI1 [2],1.06
same,growth,[3],1.02
same,fold change of Histamine concentration,[5],0.918 (inactive)
same,fold change of Tryptamine concentration,[6],0.977 (inactive)
same,fold change of Tryptamine concentration,[7],0.657 (active)
same,fold change of Putrescine concentration,Escherichia coli IAI1 [8],1.06 (inactive)
same,fold change of Putrescine concentration,[9],0.989 (inactive)
same,fold change of Cadaverine concentration,Escherichia coli IAI1 [10],1.05 (inactive)
same,fold change of Cadaverine concentration,[11],1 (inactive)
same,fold change of 2-Phenylethylamine concentration,[12],0.738 (inactive)
C=CC1=C(C(=O)O)N2C(=O)[C@@H](NC(=O)/C(=N\OCC(=O)O)c3csc(N)n3)[C@H]2SC1 [Cefixime] (20 µM),growth,[1],0.286
same,growth,Escherichia coli IAI1 [2],0.0263
same,growth,[3],1.12
same,fold change of Histamine concentration,[5],0.931 (inactive)
same,fold change of Tryptamine concentration,[6],0.826 (inactive)
same,fold change of Tryptamine concentration,[7],0.964 (inactive)
same,fold change of Putrescine concentration,Escherichia coli IAI1 [8],0.484 (active)
same,fold change of Putrescine concentration,[9],1.03 (inactive)
same,fold change of Cadaverine concentration,Escherichia coli IAI1 [10],2.08 (active)
same,fold change of Cadaverine concentration,[11],1.05 (inactive)
same,fold change of 2-Phenylethylamine concentration,[12],0.932 (inactive)
C#C[C@]1(O)CC[C@H]2[C@@H]3CCC4=CCCC[C@@H]4[C@H]3CC[C@@]21C [Lynestrenol] (20 µM),growth,[1],0.94
same,growth,Escherichia coli IAI1 [2],1.17
same,growth,[3],1.02
same,fold change of Histamine concentration,[5],1.06 (inactive)
same,fold change of Tryptamine concentration,[6],0.947 (inactive)
same,fold change of Tryptamine concentration,[7],0.985 (inactive)
same,fold change of Putrescine concentration,Escherichia coli IAI1 [8],1.13 (inactive)
same,fold change of Putrescine concentration,[9],1.02 (inactive)
same,fold change of Cadaverine concentration,Escherichia coli IAI1 [10],0.997 (inactive)
same,fold change of Cadaverine concentration,[11],0.989 (inactive)
same,fold change of 2-Phenylethylamine concentration,[12],1.01 (inactive)
